Measurements reported in PubChem BioAssay (NCI).
This is part of a sample that, as a whole, favours compounds with a hit. Of some 83,000 tested, about 20% had one in any assay.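 Activity criterion: percent growth below 10, measured after cells in 96-well plates were exposed to a single compound concentration for 48 hours.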 A number with no mark means an inactive call. Activity calls are given as the source filed them.

Columns and labels:
Test in all cases: NCI-60 one-dose screen, 48 h (100 = growth as untreated, 0 = no growth, -100 = all killed)
Conditions in all cases: 10 µM unless noted
T-47D breast = system: T-47D breast
BT-549 breast = system: BT-549 breast
SW-620 colon = system: SW-620 colon
MCF7 breast = system: MCF7 breast
HCT-116 colon = system: HCT-116 colon
HCC-2998 colon = system: HCC-2998 colon
KM12 colon = system: KM12 colon
MDA-MB-435 melanoma = system: MDA-MB-435 melanoma

| SMILES | growth (T-47D breast) | growth (BT-549 breast) | growth (SW-620 colon) | growth (MCF7 breast) | growth (HCT-116 colon) | growth (HCC-2998 colon) | growth (KM12 colon) | growth (MDA-MB-435 melanoma) [%] |
| --- | --- | --- | --- | --- | --- | --- | --- | --- |
| CCN(CC)Cc1c(-c2cccc(OC(F)(F)F)c2)[nH]c2ccc(N3CCCC3)cc2c1=O | 103% | 87.7% | 92.3% | 78.4% | 101% | 87% | 95.9% |  |
| CNC(=O)c1cc(Oc2ccc3nc(NC(=O)c4ccc(CN5CCN(C)CC5)c(C(F)(F)F)c4)sc3c2)ccn1 | 38% |  | 11.4% | 28.9% | 31.7% | 70.5% | 46.8% | 53.9 |
| CCOC(=O)c1c(NC(=O)c2ccc(F)cc2F)sc2c1CCC(=O)C2 | 81.4% | 94.2% | 69.7% | 93.4% | 96.5% | 107% | 90.9% |  |
| COc1cc(/C=C/C(=O)c2ccc(N3CCN(C)CC3)cc2)ccc1F | 44.4% |  | 33% | 24.9% | 27.8% | 73% | 36.7% | 54.7 |
| O=S(=O)(Nc1ccc(-c2nc(-c3cccc(O)c3)c(-c3ccnc(Br)c3)[nH]2)cc1)c1ccccc1 | 1.01% (active) | 51.9% | 49.8% | 7.26% (active) | 27% | 32.4% | 21.5% |  |
| CCCCSc1nnc(-c2ccc(-c3ccc(Cl)cc3)nc2C)o1 | 92.8% |  | 101% | 85.8% | 98% | 100% | 103% | 102 |
| CC1CCN(S(=O)(=O)c2ncsc2-c2ccccc2)CC1 | 90.7% | 73.5% | 100% |  | 87.5% | 97.4% | 94.8% |  |
| COc1cc2c3c(n(CCCNCC4CC4)c(=O)c2cc1OC)-c1cc2c(cc1C3=O)OCO2 | 50.6% | 66.1% | -20.1% (active) | -77.4% (active) | -85.1% (active) | 69.1% | 65.1% |  |
| Nc1nc(N)c2c(n1)NC(c1ccccc1)CC(c1ccc(Nc3nc(NCCO)nc(Nc4ccc(Cl)cc4)n3)cc1)=N2 (stereo not drawn) | 62.1% | 79.3% | -83.3% (active) |  | -92.7% (active) | 68.9% | 47% |  |
| C=C(C)C(=O)O[C@H]1C[C@@]2(C)OC(=CC2=O)/C(CO)=C\[C@H]2OC(=O)C(=C)[C@H]12 | -5.88% (active) | -7.7% (active) | -61.3% (active) | -7.53% (active) | -53.7% (active) |  | -8.61% (active) |  |
| CCNCc1c(-c2cccc(OC(F)(F)F)c2)[nH]c2ccc(N3CCCC3)cc2c1=O | 28.9% | 50.6% | 16.8% | 11.4% | 11.2% | -27.7% (active) | 14.8% |  |
| O=C(NCCCNc1cc(-c2cn(-c3ccccc3)nc2-c2cccc(O)c2)ccn1)Nc1cc(C(F)(F)F)cc(C(F)(F)F)c1 | 77.5% | 84.9% | 94.2% | 59.1% | 51.2% | 66.8% | 58.1% |  |
| Oc1ccc(CSc2nnc(-c3cnccn3)o2)c2cccnc12 | 18.5% | 31.7% | 12.9% |  | 14.5% | 13.2% | 12.5% |  |
| O=C(Nc1cccc(-c2nc(-c3ccc(NC(=O)c4cccs4)cc3Cl)no2)c1)Nc1ccc(NC(=O)C2CC2)c(C(F)(F)F)c1 | -50.2% (active) | -19.1% (active) | -49.9% (active) | -40% (active) | 1.27% (active) | -55% (active) | -65.5% (active) |  |
| CCC(=O)Nc1ccc(-c2nc(-c3cccc(O)c3)c(-c3ccnc(Br)c3)[nH]2)cc1 | 26.4% | 74.1% | 84.7% | 13.3% | 55.9% | 95.8% | 58.9% |  |
| N#C/C(=C\c1ccc(N2CCCCC2)cc1)C(=O)Nc1sc2c(c1C#N)CCC2 | 97.7% | 108% | 100% | 87.3% | 89.8% | 105% | 96.5% |  |
